Common to all, as to experiment: DAPPL (digital affinity profiling via proximity ligation, sequencing); 10 mM Tris-HCl pH 7.5, 50 mM NaCl, 1 mM DTT, 4% glycerol, room temperature, 30 min; GST-TFs on glutathione beads, 16-mer random dsDNA library, 0.1% formaldehyde crosslink after washing; high values mean tight binding
Holding throughout (details): protein: recombinant; tags: N-terminal GST; dsDNA, one strand shown

The target in test [1] is T1, ELK1 (Homo sapiens, UniProt P19419 1-428).
T1 sequence: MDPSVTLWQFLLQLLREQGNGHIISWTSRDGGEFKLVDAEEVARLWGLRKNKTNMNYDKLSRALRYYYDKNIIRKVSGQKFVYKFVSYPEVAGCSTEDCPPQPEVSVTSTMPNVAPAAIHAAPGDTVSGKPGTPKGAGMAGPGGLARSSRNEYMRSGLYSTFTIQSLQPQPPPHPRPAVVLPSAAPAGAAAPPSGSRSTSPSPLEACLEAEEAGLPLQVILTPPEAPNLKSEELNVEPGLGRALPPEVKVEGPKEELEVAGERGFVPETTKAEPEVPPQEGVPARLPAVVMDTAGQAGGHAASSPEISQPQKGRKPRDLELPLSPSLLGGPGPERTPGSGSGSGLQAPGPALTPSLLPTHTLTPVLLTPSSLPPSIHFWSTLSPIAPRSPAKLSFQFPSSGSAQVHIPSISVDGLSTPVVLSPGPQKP
The essentials: (§1)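 GST fusions of human transcription factors were expressed in yeast and captured with glutathione beads. Once given DNA barcodes and pooled alongside a tag-only sample, they were incubated for 30 min at room temperature with 200 nmole of a random double-stranded 16-mer DNA library in Tris/NaCl/DTT/glycerol buffer, then washed, crosslinked (0.1% formaldehyde), proximity-ligated, PCR-amplified and sequenced on an Illumina NextSeq500. The binding signal of each hexamer is its read frequency for a factor divided by its frequency for the tag-only sample.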

Test [2] concerns the target T2, GABPA (Homo sapiens, UniProt Q06546 1-454).
T2 sequence: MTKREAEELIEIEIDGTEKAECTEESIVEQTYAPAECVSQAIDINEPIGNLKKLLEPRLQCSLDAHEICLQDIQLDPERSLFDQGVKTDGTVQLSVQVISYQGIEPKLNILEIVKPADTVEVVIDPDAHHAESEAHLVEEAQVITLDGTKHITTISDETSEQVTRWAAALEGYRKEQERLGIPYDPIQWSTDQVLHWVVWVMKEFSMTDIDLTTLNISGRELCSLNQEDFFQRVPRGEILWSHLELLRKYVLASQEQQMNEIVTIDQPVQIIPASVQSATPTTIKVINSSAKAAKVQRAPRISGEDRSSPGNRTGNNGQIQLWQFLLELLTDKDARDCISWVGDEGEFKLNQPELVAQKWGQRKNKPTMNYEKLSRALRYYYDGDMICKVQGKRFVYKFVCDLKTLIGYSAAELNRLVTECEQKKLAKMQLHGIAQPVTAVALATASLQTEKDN
The essentials: as §1

In test [3] the target is T3, ERG (Homo sapiens, UniProt P11308 1-479).
T3 sequence: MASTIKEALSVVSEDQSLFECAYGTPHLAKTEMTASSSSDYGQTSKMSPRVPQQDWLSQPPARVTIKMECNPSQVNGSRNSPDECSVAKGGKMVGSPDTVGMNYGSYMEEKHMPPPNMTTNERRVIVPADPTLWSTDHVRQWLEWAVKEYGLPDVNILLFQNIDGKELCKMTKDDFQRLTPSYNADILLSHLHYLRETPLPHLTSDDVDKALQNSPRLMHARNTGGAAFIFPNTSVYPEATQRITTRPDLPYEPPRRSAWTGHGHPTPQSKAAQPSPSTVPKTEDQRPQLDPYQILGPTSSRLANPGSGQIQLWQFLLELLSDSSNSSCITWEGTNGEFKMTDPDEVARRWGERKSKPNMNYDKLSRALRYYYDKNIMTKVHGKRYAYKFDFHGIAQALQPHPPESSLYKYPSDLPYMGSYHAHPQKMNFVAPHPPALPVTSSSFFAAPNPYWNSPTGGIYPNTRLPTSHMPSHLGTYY
The essentials: as §1

In test [4] the target is ELF1 (Homo sapiens, UniProt P32519 1-619). The essentials: as §1
Test [5] has as its target T4, EHF (Homo sapiens, UniProt Q9NZC4 1-300).
T4 sequence: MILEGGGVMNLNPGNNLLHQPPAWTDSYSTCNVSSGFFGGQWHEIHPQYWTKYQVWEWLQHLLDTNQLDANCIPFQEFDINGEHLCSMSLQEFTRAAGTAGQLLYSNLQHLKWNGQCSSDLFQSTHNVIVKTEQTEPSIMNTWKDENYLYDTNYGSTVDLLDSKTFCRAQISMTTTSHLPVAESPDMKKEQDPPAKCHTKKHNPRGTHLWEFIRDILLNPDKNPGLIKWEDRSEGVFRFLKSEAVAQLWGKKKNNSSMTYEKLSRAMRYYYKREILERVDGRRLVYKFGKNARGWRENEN
The essentials: as §1

The target of test [6] is SPIB (Homo sapiens, UniProt Q01892 1-262). The essentials:
as §1

Test [7] has as its target ETV5 (Homo sapiens, UniProt P41161 1-510). The essentials:
as §1

In test [8] the target is ELF4 (Homo sapiens, UniProt Q99607 1-663). An outline of the steps:
as §1

The target in test [9] is T5, ELK4 (Homo sapiens, UniProt P28324-2 1-405).
T5 sequence: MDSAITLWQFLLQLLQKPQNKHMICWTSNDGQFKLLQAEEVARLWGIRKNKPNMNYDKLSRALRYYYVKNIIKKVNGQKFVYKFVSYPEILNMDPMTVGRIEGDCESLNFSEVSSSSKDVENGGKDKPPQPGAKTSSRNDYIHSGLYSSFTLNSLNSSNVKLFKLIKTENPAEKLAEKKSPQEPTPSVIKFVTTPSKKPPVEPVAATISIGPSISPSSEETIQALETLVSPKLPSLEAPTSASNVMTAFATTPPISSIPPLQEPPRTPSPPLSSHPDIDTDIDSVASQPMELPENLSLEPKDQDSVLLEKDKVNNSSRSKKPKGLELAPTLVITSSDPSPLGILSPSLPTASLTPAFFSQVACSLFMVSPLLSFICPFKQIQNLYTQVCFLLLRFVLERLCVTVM
The essentials:
as §1

For test [10], the target named is T6, ETV2 (Homo sapiens, UniProt O00321 1-342).
T6 sequence: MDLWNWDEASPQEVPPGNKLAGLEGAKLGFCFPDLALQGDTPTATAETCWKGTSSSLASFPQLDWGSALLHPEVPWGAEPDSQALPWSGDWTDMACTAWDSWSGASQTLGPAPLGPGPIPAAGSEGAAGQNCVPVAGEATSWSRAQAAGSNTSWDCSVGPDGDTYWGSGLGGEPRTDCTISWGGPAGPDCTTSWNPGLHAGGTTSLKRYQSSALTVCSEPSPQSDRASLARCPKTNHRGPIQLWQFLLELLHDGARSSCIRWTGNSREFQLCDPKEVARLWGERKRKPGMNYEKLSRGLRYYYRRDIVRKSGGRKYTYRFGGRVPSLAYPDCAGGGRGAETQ
An outline of the steps:
as §1

The target of test [11] is ETV1 (Homo sapiens, UniProt P50549 1-477). The essentials:
as §1

For test [12], the target named is T7, ETV3L (Homo sapiens, UniProt Q6ZN32 1-361).
T7 sequence: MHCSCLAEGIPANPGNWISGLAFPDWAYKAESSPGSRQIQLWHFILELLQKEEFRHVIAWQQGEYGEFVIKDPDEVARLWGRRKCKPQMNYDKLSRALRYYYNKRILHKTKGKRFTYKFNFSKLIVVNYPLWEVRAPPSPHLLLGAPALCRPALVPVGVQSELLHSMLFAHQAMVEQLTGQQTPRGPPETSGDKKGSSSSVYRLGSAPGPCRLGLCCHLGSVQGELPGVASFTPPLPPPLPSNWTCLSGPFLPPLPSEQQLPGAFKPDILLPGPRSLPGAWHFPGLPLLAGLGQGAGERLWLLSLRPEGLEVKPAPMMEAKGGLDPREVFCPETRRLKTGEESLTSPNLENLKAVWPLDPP
An outline of the steps: as §1

Test [13] addresses T8, ETS2 (Homo sapiens, UniProt P15036 1-469).
T8 sequence: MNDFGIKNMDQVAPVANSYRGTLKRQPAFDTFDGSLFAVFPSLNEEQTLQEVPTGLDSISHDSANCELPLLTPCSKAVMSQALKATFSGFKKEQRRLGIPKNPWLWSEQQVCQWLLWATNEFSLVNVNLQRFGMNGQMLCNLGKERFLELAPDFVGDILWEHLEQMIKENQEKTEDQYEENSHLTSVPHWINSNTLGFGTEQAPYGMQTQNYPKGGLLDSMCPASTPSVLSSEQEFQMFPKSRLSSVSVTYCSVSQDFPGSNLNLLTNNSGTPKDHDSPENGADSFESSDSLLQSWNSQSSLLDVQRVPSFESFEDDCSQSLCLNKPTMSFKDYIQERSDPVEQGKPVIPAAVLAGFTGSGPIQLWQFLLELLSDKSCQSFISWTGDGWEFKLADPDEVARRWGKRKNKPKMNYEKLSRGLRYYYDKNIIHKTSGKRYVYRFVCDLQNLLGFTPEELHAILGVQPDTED
An outline of the steps:
as §1

The target in test [14] is T9, SPDEF (Homo sapiens, UniProt O95238 1-335).
T9 sequence: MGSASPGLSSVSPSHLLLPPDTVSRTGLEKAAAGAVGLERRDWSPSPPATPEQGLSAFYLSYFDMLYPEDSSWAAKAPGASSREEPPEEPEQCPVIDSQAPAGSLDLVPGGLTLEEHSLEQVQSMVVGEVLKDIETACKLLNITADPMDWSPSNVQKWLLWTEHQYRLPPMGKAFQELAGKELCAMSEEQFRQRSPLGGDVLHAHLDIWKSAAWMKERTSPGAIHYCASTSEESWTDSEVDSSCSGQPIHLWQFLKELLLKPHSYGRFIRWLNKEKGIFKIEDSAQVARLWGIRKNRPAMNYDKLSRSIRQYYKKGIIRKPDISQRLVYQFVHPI
An outline of the steps:
as §1

Test [15] concerns the target T10, ETV7 (Homo sapiens, UniProt Q9Y603 1-341).
T10 sequence: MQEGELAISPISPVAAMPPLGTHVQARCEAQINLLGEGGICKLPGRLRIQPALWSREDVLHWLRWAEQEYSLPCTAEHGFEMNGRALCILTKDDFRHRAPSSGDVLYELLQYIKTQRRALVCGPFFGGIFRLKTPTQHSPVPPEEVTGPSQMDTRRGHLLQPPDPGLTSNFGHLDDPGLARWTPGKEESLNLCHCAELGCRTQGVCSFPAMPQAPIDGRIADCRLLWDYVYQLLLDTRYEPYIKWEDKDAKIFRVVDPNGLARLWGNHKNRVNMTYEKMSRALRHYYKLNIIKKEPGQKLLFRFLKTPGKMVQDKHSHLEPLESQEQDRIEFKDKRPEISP
The essentials:
as §1

The target in test [16] is T11, ETV3 (Homo sapiens, UniProt P41162-2 1-143).
T11 sequence: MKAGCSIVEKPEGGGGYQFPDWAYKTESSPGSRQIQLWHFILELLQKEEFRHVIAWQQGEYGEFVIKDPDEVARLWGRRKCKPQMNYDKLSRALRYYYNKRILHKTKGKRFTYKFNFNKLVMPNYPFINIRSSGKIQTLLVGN
The essentials: as §1

In test [17] the target is ETV6 (Homo sapiens, UniProt P41212 1-452). The essentials:
as §1

Sequence of ETV1 (P50549 whole entry): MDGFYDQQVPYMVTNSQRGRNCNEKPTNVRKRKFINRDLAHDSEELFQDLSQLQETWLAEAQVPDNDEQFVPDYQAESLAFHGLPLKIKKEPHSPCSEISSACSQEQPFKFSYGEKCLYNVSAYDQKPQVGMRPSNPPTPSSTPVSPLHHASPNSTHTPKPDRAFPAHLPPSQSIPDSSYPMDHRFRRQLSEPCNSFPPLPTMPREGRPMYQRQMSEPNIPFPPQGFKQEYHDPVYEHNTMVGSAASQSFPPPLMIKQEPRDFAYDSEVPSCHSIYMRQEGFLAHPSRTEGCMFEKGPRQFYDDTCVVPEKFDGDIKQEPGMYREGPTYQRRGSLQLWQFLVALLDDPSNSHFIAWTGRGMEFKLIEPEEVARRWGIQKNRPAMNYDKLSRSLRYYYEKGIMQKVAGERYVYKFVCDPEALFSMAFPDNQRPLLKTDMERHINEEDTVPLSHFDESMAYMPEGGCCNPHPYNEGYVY
Sequence of SPIB (Q01892 whole entry): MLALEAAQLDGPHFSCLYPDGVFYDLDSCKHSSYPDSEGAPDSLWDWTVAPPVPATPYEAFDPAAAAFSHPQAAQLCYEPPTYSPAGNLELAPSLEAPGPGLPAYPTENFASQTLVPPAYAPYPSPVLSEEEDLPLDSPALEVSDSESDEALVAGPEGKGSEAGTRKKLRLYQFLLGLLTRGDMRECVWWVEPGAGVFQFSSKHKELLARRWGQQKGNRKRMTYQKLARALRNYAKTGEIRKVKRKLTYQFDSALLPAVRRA
Sequence of ETV6 (P41212 whole entry): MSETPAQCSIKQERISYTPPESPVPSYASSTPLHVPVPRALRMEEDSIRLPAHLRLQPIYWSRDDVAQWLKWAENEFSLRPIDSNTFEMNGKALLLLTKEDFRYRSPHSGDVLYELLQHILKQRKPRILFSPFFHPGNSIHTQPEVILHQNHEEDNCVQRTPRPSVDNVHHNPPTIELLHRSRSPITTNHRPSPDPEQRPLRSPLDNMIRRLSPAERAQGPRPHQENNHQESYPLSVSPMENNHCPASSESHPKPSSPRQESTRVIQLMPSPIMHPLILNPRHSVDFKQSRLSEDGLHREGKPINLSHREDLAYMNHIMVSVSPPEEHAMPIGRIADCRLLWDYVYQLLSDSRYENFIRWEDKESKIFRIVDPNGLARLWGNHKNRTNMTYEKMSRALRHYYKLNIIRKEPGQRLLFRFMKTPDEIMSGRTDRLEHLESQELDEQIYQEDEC
Sequence of ELF1 (P32519 whole entry): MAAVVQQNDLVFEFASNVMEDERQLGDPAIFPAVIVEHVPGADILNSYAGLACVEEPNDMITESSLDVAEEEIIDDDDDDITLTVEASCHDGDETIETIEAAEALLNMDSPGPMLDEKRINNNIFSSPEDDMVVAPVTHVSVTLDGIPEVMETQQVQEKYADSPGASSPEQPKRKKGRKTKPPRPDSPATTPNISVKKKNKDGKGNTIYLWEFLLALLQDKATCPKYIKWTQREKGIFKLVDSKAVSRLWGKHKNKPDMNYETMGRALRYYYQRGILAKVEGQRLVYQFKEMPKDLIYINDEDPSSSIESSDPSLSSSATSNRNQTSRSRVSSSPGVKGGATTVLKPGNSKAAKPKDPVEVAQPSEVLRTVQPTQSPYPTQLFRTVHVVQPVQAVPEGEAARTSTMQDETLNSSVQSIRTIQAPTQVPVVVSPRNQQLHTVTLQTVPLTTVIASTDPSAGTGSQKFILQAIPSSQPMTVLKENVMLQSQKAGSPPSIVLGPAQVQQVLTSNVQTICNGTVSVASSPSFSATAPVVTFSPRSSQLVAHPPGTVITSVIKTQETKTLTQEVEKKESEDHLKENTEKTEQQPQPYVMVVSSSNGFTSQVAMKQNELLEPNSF
Sequence of ETV5 (P41161 whole entry): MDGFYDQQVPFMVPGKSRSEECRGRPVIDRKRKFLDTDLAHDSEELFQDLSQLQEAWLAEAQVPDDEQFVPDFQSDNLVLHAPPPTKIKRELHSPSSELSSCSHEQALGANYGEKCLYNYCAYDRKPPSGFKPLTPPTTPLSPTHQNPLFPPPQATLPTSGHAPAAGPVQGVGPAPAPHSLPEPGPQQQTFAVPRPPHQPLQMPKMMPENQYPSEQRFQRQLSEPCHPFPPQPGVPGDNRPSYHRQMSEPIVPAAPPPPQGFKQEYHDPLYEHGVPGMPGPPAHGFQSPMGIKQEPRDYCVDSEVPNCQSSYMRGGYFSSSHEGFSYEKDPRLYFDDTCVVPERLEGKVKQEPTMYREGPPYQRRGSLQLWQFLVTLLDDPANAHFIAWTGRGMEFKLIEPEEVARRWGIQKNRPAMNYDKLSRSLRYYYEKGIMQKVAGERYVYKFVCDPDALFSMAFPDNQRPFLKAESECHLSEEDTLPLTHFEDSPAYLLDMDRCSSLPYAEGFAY
Sequence of ELF4 (Q99607 whole entry): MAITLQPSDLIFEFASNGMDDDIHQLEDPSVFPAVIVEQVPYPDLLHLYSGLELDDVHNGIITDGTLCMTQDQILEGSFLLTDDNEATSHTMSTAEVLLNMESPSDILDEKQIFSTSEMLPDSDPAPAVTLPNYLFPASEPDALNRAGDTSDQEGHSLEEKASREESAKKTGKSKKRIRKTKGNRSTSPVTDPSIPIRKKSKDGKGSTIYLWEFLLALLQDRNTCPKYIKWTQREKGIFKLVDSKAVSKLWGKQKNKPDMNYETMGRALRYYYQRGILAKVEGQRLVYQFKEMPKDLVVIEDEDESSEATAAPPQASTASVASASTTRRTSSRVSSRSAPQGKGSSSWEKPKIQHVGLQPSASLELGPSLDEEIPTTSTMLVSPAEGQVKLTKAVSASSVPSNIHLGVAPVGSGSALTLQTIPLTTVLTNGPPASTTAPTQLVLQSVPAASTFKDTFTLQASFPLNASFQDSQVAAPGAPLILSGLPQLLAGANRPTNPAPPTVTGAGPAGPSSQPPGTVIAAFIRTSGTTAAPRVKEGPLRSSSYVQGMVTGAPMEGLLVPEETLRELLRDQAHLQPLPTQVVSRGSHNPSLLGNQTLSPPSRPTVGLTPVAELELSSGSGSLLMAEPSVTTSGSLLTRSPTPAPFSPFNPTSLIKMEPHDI

Regarding CTGGGC, the binding signal is 1.08 fold enrichment (6-mer frequency, TF over GST control) in test [1]; 1.09 fold enrichment (6-mer frequency, TF over GST control) in [2]; 1.04 fold enrichment (6-mer frequency, TF over GST control) in test [3]; 1.24 fold enrichment (6-mer frequency, TF over GST control) in test [4]; 1.01 fold enrichment (6-mer frequency, TF over GST control) in [5]; 1.03 fold enrichment (6-mer frequency, TF over GST control) in test [6]. In addition, the binding signal in [7] was 1.04 fold enrichment (6-mer frequency, TF over GST control); in test [8], 1.07 fold enrichment (6-mer frequency, TF over GST control); in test [9] it was 1.11 fold enrichment (6-mer frequency, TF over GST control); in [10], 1.13 fold enrichment (6-mer frequency, TF over GST control); in [11], 1 fold enrichment (6-mer frequency, TF over GST control); in [12], 1.12 fold enrichment (6-mer frequency, TF over GST control). Also, the binding signal in test [13] was 1.03 fold enrichment (6-mer frequency, TF over GST control); in [14] it was 1 fold enrichment (6-mer frequency, TF over GST control); in test [15] it was 1.24 fold enrichment (6-mer frequency, TF over GST control); in test [16] it was 1.03 fold enrichment (6-mer frequency, TF over GST control); in test [17], 1.03 fold enrichment (6-mer frequency, TF over GST control).

For the origin of these results see paper PMC7862700, “An all-to-all approach to the identification of sequence-specific readers for epigenetic DNA modifications on cytosine”.
